Assay results as given in article PMC7862700, “An all-to-all approach to the identification of sequence-specific readers for epigenetic DNA modifications on cytosine”.

Assays:
Experiment in all cases: DAPPL (digital affinity profiling via proximity ligation, sequencing); 10 mM Tris-HCl pH 7.5, 50 mM NaCl, 1 mM DTT, 4% glycerol, room temperature, 30 min; GST-TFs on glutathione beads, 16-mer random dsDNA library, 0.1% formaldehyde crosslink after washing; high values mean tight binding
FLI1 = target: T1, FLI1 (Homo sapiens, UniProt Q01543 1-452); conditions: protein: recombinant; tags: N-terminal GST; dsDNA, one strand shown
T1 sequence: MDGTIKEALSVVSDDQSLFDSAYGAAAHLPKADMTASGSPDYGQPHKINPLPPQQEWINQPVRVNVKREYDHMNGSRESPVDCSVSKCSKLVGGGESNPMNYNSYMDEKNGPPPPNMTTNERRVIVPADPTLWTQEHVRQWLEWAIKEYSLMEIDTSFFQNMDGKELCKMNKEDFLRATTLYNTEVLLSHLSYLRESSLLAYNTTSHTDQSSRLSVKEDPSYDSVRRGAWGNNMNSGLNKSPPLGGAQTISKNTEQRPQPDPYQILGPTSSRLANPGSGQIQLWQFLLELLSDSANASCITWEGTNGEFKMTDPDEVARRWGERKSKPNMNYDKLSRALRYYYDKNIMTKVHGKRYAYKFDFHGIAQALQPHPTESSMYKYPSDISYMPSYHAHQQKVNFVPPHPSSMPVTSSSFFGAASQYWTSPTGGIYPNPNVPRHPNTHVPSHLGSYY
Method in brief: (§1)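 Beads coated with glutathione captured GST-fused human transcription factors that had been expressed in yeast, and the factors were then given DNA barcodes and pooled with a tag-only sample. The pools were incubated with 200 nmole of a random double-stranded 16-mer DNA library in Tris/NaCl/DTT/glycerol buffer for 30 min at room temperature, washed, crosslinked with 0.1% formaldehyde and proximity-ligated with BsaI/T4 ligase at 37 °C for 1 h. PCR amplification and Illumina NextSeq500 sequencing came last. Binding signal is each hexamer's read frequency for a factor divided by its frequency for the tag-only sample.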

ELK1 = target: T2, ELK1 (Homo sapiens, UniProt P19419 1-428); conditions: protein: recombinant; tags: N-terminal GST; dsDNA, one strand shown
T2 sequence: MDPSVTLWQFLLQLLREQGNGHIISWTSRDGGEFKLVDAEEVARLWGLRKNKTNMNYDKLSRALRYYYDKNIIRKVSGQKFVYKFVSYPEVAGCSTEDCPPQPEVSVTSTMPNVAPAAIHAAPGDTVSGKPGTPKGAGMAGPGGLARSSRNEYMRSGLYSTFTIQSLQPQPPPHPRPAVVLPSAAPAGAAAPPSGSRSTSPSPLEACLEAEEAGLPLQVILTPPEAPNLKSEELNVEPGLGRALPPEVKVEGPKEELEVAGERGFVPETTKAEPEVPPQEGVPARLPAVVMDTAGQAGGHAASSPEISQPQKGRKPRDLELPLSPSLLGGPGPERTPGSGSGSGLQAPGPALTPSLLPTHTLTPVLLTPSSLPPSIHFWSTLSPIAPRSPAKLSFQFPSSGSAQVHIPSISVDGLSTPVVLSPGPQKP
Method in brief: as §1

GABPA = target: T3, GABPA (Homo sapiens, UniProt Q06546 1-454); conditions: protein: recombinant; tags: N-terminal GST; dsDNA, one strand shown
T3 sequence: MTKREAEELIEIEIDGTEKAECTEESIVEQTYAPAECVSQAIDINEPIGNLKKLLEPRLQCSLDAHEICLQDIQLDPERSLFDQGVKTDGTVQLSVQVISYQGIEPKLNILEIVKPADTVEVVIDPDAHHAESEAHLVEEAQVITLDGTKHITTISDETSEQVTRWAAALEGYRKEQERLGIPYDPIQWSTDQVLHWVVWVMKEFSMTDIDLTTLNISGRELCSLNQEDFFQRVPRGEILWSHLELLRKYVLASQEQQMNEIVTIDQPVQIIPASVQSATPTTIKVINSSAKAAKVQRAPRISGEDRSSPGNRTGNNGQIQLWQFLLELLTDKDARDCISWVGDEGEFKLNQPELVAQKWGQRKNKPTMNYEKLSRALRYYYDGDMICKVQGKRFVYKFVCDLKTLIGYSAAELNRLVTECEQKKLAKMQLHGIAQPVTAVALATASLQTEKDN
Method in brief: as §1

ERG = target: T4, ERG (Homo sapiens, UniProt P11308 1-479); conditions: protein: recombinant; tags: N-terminal GST; dsDNA, one strand shown
T4 sequence: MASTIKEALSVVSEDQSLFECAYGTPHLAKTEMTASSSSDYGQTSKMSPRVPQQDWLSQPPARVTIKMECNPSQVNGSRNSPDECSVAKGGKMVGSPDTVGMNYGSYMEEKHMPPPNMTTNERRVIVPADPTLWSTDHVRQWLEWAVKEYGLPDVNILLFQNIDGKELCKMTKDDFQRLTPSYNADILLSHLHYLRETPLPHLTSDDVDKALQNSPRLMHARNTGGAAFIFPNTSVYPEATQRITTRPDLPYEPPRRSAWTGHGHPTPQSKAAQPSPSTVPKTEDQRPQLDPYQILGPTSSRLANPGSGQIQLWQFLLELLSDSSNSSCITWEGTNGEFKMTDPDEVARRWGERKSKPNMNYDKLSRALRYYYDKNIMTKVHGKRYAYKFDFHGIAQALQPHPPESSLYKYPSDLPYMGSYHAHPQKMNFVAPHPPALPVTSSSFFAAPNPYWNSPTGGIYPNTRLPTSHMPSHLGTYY
Method in brief: as §1

ELF1 = ELF1 (Homo sapiens, UniProt P32519 1-619); conditions: protein: recombinant; tags: N-terminal GST; dsDNA, one strand shown
Method in brief: as §1

EHF = target: T5, EHF (Homo sapiens, UniProt Q9NZC4 1-300); conditions: protein: recombinant; tags: N-terminal GST; dsDNA, one strand shown
T5 sequence: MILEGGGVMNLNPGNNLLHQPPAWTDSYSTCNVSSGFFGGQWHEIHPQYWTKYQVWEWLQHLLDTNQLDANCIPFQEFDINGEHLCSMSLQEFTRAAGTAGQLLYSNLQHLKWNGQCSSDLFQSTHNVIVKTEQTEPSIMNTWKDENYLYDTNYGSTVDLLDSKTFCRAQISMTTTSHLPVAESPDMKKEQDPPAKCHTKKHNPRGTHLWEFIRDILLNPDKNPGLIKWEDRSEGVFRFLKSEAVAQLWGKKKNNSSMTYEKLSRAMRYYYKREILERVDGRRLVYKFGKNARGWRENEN
Method in brief: as §1

SPI1 = SPI1 (Homo sapiens, UniProt P17947 1-270); conditions: protein: recombinant; tags: N-terminal GST; dsDNA, one strand shown
Method in brief: as §1

SPIB = SPIB (Homo sapiens, UniProt Q01892 1-262); conditions: protein: recombinant; tags: N-terminal GST; dsDNA, one strand shown
Method in brief: as §1

ELK3 = target: T6, ELK3 (Homo sapiens, UniProt P41970 1-407); conditions: protein: recombinant; tags: N-terminal GST; dsDNA, one strand shown
T6 sequence: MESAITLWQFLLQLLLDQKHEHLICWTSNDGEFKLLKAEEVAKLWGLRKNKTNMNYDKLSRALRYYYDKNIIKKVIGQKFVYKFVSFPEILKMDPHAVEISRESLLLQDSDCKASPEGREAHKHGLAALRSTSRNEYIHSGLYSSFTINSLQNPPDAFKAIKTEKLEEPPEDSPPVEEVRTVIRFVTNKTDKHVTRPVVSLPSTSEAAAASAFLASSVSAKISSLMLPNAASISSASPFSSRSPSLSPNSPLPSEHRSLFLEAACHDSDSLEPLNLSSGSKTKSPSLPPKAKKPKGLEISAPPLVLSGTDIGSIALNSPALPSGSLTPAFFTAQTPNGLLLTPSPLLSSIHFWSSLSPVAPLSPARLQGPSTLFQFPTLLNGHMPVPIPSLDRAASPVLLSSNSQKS
Method in brief: as §1

FEV = target: T7, FEV (Homo sapiens, UniProt Q99581 1-238); conditions: protein: recombinant; tags: N-terminal GST; dsDNA, one strand shown
T7 sequence: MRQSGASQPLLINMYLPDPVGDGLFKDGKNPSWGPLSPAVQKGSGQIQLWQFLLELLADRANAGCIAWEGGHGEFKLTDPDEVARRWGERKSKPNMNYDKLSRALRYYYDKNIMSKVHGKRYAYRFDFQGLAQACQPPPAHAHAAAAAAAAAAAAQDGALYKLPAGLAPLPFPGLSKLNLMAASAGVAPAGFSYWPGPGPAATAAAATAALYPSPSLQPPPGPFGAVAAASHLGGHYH
Method in brief: as §1

ETV5 = ETV5 (Homo sapiens, UniProt P41161 1-510); conditions: protein: recombinant; tags: N-terminal GST; dsDNA, one strand shown
Method in brief: as §1

HSF1 = HSF1 (Homo sapiens, UniProt Q00613 1-529); conditions: protein: recombinant; tags: N-terminal GST; chain copies: 3; dsDNA, one strand shown
Method in brief: as §1

SPIC = target: T8, SPIC (Homo sapiens, UniProt Q8N5J4 1-248); conditions: protein: recombinant; tags: N-terminal GST; dsDNA, one strand shown
T8 sequence: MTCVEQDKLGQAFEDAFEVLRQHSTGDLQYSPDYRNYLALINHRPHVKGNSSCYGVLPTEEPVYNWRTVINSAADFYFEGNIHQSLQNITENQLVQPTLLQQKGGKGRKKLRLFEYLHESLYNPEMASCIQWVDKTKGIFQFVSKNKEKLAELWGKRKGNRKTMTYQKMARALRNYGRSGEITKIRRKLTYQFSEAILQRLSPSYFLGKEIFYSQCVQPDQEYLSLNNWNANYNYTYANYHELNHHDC
Method in brief: as §1

ELF4 = ELF4 (Homo sapiens, UniProt Q99607 1-663); conditions: protein: recombinant; tags: N-terminal GST; dsDNA, one strand shown
Method in brief: as §1

ELK4 = target: T9, ELK4 (Homo sapiens, UniProt P28324-2 1-405); conditions: protein: recombinant; tags: N-terminal GST; dsDNA, one strand shown
T9 sequence: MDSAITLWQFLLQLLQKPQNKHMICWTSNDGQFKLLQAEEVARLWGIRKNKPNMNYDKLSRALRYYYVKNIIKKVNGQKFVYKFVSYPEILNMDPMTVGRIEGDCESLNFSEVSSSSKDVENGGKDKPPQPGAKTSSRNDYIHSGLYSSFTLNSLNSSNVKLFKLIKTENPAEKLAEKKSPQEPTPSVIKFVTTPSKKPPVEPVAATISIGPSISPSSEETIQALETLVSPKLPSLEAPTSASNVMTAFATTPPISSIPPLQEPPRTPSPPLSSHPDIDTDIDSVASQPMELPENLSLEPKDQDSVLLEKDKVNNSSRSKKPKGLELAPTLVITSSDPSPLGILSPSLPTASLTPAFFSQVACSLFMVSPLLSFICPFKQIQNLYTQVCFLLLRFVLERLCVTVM
Method in brief: as §1

ETV2 = target: T10, ETV2 (Homo sapiens, UniProt O00321 1-342); conditions: protein: recombinant; tags: N-terminal GST; dsDNA, one strand shown
T10 sequence: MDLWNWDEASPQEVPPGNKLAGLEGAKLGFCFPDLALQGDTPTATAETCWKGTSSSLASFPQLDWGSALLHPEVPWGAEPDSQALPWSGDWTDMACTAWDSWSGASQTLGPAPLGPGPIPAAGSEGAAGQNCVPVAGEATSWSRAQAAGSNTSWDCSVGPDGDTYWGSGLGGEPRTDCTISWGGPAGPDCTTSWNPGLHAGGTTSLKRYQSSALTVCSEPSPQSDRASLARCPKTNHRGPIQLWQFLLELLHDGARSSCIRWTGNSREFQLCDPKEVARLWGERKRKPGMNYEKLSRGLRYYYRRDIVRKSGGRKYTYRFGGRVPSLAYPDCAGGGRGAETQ
Method in brief: as §1

ELF3 = target: T11, ELF3 (Homo sapiens, UniProt P78545 1-371); conditions: protein: recombinant; tags: N-terminal GST; dsDNA, one strand shown
T11 sequence: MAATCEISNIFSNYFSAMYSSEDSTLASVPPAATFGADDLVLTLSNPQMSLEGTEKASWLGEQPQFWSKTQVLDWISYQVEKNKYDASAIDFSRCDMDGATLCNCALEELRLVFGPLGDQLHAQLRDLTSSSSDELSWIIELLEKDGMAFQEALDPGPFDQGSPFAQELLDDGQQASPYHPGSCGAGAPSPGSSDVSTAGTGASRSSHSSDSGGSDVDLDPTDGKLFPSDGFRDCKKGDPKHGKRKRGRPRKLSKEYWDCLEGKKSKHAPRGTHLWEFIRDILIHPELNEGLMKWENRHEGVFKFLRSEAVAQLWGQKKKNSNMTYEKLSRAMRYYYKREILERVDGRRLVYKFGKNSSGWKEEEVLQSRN
Method in brief: as §1

CRX = CRX (Homo sapiens, UniProt O43186 1-299); conditions: protein: recombinant; tags: N-terminal GST; dsDNA, one strand shown
Method in brief: as §1

ETV1 = ETV1 (Homo sapiens, UniProt P50549 1-477); conditions: protein: recombinant; tags: N-terminal GST; dsDNA, one strand shown
Method in brief: as §1

Sequence of CRX (O43186 whole entry): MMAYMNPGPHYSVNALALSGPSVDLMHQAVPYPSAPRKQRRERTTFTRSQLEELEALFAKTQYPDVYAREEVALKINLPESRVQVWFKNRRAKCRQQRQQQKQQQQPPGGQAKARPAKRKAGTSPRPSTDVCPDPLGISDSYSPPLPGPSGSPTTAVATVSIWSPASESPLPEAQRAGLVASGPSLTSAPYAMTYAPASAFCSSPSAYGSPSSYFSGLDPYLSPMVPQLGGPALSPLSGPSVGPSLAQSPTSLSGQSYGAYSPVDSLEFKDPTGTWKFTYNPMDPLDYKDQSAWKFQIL
Sequence of ELF1 (P32519 whole entry): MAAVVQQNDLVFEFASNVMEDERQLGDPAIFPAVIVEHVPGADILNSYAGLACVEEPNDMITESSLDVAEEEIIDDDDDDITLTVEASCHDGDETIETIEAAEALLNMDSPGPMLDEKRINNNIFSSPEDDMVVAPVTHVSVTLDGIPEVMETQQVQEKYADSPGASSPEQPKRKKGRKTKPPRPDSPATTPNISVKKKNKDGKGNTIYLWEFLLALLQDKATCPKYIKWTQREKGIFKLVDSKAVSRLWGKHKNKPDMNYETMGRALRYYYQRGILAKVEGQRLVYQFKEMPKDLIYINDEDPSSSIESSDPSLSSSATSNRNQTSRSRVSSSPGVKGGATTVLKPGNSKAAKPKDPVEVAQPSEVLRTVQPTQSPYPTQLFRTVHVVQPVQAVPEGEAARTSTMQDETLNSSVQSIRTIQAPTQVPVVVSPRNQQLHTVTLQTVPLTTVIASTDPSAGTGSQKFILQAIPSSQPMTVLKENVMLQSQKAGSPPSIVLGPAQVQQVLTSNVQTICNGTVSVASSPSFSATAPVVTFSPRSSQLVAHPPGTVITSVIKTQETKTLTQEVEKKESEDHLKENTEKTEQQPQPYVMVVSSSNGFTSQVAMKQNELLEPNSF
Sequence of HSF1 (Q00613 whole entry): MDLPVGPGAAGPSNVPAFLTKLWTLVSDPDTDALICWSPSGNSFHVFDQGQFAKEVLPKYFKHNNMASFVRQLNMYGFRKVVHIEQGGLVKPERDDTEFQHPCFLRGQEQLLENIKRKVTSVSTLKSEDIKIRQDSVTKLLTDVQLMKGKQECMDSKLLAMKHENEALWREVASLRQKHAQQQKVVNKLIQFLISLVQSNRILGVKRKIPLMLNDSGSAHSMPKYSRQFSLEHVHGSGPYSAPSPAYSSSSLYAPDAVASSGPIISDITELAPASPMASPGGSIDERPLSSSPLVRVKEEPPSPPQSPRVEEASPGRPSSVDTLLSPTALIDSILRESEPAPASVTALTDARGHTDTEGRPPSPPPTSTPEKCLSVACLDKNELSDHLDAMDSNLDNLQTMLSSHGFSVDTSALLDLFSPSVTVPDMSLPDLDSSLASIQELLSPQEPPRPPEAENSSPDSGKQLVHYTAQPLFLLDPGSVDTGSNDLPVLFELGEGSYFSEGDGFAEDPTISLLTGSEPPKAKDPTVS
Sequence of SPIB (Q01892 whole entry): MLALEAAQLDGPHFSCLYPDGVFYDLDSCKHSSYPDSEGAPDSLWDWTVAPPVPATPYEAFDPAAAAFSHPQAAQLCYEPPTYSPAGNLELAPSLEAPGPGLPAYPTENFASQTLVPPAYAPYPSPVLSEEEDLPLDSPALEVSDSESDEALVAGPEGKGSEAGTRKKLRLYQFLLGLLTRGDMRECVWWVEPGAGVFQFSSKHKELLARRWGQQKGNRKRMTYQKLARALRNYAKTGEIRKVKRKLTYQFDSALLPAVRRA
Sequence of ELF4 (Q99607 whole entry): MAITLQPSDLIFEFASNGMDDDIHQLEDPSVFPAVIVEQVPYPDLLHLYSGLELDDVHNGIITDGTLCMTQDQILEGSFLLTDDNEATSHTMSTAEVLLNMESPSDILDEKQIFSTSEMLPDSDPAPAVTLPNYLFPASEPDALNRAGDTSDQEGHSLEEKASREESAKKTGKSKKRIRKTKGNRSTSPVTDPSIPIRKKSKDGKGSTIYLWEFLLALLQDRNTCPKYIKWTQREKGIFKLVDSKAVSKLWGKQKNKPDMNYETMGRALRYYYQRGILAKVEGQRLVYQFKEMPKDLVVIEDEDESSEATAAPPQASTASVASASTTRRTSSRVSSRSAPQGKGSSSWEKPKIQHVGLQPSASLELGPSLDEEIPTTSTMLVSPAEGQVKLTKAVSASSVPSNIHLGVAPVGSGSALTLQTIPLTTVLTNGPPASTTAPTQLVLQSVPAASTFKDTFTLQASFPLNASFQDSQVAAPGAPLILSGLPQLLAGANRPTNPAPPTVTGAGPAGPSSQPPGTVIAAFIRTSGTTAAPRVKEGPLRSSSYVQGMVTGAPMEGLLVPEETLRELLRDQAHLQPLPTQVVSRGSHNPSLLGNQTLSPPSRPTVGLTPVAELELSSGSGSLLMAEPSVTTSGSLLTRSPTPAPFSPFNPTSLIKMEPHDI
Sequence of ETV1 (P50549 whole entry): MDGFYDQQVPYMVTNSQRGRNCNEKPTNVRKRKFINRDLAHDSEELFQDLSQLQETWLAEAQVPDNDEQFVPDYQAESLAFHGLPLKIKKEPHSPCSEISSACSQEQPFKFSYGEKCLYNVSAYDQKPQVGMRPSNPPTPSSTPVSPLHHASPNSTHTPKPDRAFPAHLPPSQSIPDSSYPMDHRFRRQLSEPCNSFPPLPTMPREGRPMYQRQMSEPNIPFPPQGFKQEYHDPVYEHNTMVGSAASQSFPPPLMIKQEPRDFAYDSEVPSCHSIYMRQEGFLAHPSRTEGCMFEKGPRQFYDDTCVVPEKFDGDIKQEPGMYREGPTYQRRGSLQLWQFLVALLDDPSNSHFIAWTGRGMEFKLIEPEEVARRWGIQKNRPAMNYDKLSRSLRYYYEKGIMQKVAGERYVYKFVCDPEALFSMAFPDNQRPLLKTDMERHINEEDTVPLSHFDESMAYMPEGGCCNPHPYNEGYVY
Sequence of ETV5 (P41161 whole entry): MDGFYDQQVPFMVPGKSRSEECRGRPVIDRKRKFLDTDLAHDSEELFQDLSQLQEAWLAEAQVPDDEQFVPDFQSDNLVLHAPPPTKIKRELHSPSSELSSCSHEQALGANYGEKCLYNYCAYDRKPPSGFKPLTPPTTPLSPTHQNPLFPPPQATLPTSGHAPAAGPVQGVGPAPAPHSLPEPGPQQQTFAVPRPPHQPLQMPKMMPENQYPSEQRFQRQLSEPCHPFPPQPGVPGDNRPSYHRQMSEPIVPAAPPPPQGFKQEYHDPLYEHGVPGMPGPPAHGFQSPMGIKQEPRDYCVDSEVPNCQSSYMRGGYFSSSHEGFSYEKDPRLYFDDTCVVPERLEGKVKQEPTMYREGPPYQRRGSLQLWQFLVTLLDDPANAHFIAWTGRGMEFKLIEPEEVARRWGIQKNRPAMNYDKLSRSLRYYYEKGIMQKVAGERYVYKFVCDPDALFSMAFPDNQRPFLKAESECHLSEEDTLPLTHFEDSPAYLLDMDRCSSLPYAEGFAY

CGCCTT
binding signal (FLI1): 1.45 fold enrichment (6-mer frequency, TF over GST control) | binding signal (ELK1): 1.43 fold enrichment (6-mer frequency, TF over GST control) | binding signal (GABPA): 1.45 fold enrichment (6-mer frequency, TF over GST control) | binding signal (ERG): 1.44 fold enrichment (6-mer frequency, TF over GST control) | binding signal (ELF1): 1.44 fold enrichment (6-mer frequency, TF over GST control) | binding signal (EHF): 1.34 fold enrichment (6-mer frequency, TF over GST control) | binding signal (SPI1): 1.35 fold enrichment (6-mer frequency, TF over GST control) | binding signal (SPIB): 1.43 fold enrichment (6-mer frequency, TF over GST control) | binding signal (ELK3): 1.46 fold enrichment (6-mer frequency, TF over GST control) | binding signal (FEV): 1.39 fold enrichment (6-mer frequency, TF over GST control) | binding signal (ETV5): 1.37 fold enrichment (6-mer frequency, TF over GST control) | binding signal (HSF1): 1.32 fold enrichment (6-mer frequency, TF over GST control) | binding signal (SPIC): 1.47 fold enrichment (6-mer frequency, TF over GST control) | binding signal (ELF4): 1.54 fold enrichment (6-mer frequency, TF over GST control) | binding signal (ELK4): 1.52 fold enrichment (6-mer frequency, TF over GST control) | binding signal (ETV2): 1.64 fold enrichment (6-mer frequency, TF over GST control) | binding signal (ELF3): 1.26 fold enrichment (6-mer frequency, TF over GST control) | binding signal (CRX): 1.38 fold enrichment (6-mer frequency, TF over GST control) | binding signal (ETV1): 1.38 fold enrichment (6-mer frequency, TF over GST control)
